ALDH1A1 inh – blocks purified human ALDH1A1 activity; Purified ALDH1A1, NADH fluorescence, propionaldehyde substrate; AID 1030; Potency, µM (highest dose often 75.3 µM), inactives show at the highest dose activity, negative = inhibition, actives largely listed as inhibitors; P00352; hit rate 7.3% among 220,000; active means well fitted inhibition curve with a large enough effect, not every such curve was filed as active; inconclusive means small, poorly fitted or top-dose-only effect, or another doubt; inactive means no such curve, though single readings can be large or run the other way;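 further: potency means the concentration at half of the fitted maximal effect; plate controls were no enzyme wells and a reference inhibitor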
Target sequence (P00352 whole entry, looked up): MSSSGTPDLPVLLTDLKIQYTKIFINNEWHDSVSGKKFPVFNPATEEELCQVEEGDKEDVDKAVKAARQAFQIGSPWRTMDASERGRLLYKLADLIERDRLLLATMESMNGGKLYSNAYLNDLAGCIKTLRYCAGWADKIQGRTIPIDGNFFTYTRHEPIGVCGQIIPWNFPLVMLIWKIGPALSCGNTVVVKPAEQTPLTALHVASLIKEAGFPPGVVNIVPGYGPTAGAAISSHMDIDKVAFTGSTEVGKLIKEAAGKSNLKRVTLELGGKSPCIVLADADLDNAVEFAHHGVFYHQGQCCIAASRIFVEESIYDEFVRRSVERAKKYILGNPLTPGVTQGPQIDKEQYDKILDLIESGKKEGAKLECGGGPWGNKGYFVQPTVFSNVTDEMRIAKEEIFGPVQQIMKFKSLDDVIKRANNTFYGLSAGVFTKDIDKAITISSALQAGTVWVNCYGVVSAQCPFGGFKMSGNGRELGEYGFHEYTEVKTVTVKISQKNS
RORgamma inh – ROR gamma (mouse) transcription inhibition; P51450; Drosophila S2 Gal4-RORgamma UAS-luciferase reporter, 20 h; Potency, µM (highest dose often 53.6 µM), inactives show top-dose activity change, negative = inhibition, hits mostly inhibitors; hit rate 5.4% among 310,000; AID 2551; further: potency means the concentration at half of the fitted maximal effect; nearly all actives have a fitted effect of over 60% in size
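Stably transfected Drosophila Schneider cells are the test system, with ROR gamma fused to Gal4 and luciferase under UAS control; luminescence is read after 20 hr of 700 uM copper sulfate induction at ambient temperature.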
Gal4-VP16 FLuc – Gal4-VP16 reporter inhibition counter-screen. Drosophila S2 Gal4-VP16 UAS-luciferase, luminescence, 20 h. Potency, µM (doses to about 53.6 µM), without a hit: at the highest dose activity, negative = inhibition, actives largely listed as inhibitors. hit rate 3.5% among 310,000;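 further: Gal4-VP16 expression switched on by copper sulfate through the metallothionein promoter; potency means the concentration at half of the fitted maximal effect; nearly all actives have a fitted effect of over 50% in size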
PLK1 PBD inh – inhibitors of human PLK1 polo-box domain binding. P53350. Plk1 PBD binding of FITC phosphopeptide, fluorescence polarization. Potency, µM, without a hit: max response, negative = inhibition, actives largely listed as inhibitors. hit rate 2.8% among 360,000; further: potency means the concentration at half of the fitted maximal effect; series mostly up to about 57 µM; nearly all actives have a fitted effect of over 65% in size
Sfp inh – inhibitors of Bacillus subtilis Sfp phosphopantetheinyl transferase; Q9F4F7; Biochemical Sfp PPTase activity, qHTS; Potency, µM, for inactives: largest response in the series, negative = inhibition, most hits filed as inhibitors; hit rate 3.5% among 310,000;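 further: the enzyme is Sfp with the accession as filed and its product quenches rhodamine fluorescence; potency means the concentration at half of the fitted maximal effect; 0% = enzyme reaction without inhibitor and -100% = no enzyme wells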
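Reaction rates are the 30-min fluorescence difference (ex 525, em 598 nm) in wells containing 15 nM Sfp, 5 uM rhodamine-CoA and 12.5 uM BHQ-2-YbbR at pH 7.6 with 10 mM MgCl2.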
Sfp inh conf – Sfp phosphopantetheinyl transferase inhibition, confirmation; shares compounds with Sfp inh; Sfp PPTase enzymatic assay, qHTS titration; Potency, µM (doses to about 114 µM), for the others: at the highest dose activity change, negative = inhibition, actives largely listed as inhibitors; hit rate 79% among 380; AID 2701;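 further: potency means the concentration at half of the fitted maximal effect; plate controls were uninhibited Sfp reaction for no effect and no enzyme control for full effect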
Target sequence (Q9F4F7 whole entry, looked up): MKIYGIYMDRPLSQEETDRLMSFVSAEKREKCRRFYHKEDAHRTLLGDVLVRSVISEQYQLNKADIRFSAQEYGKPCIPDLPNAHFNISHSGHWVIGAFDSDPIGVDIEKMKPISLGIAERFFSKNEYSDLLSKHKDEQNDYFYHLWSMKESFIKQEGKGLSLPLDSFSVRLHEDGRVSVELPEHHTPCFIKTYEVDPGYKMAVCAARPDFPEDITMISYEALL
Sfp PPTase gel – Inhibits Bacillus subtilis Sfp phosphopantetheinyl transferase; shares compounds with Sfp inh; Potency, µM, actives largely listed as inhibitors; hit rate 20% among 210; purified Sfp, gel-based phosphopantetheinylation read-out;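 active means potency below 100 µM; inconclusive means dose-dependent response but potency above 100 µM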;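 further: band intensities scaled against SCH202676 control wells before curve fitting; potency is an IC50 for inhibitors of Sfp transfer activity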
An asterisk follows results filed as active; i = inactive; ? = inconclusive; . = not tested or not shown; ! = a repeat was not active; [ ] = another dose, or the depositor's remark. Rows were chosen to be rich in hits. Some 12% of all compounds tested hit in one or more screens of this group. Unless noted, the call rests on the fitted dose curve; in most records, active means well fitted curve in the direction sought with a large enough effect; inconclusive means small, poorly fitted or top-dose-only effect, or another doubt; inactive means no such curve, though single readings can be large; an effect the other way counts as inactive or inconclusive. Unless noted, on the % scale 0 is the no-effect control and ±100 the full control effect.

SMILES	ALDH1A1 inh	RORgamma inh	Gal4-VP16 FLuc	PLK1 PBD inh	Sfp inh	Sfp inh conf	Sfp PPTase gel
Cc1ccc(S(=O)(=O)N2CCOCC2)cc1C(=O)Nc1ccccc1N1CCOCC1	.	.	.	3.4%	.	.	.
Nc1ccccc1Sc1nc2ccccc2[nH]1	12.6µM*	3.55µM*	12.6µM*	13.4µM*	7.94µM*	37.3µM*	.
O=C(/C=C/c1ccccc1)Nc1scc(-c2ccccc2)c1C(=O)O	1.4%	-32.6%	?	-14.3%	21.4%	.	.
COCCNc1oc(Cc2cccc3ccccc23)nc1C#N	.	0.7%	-4.9%	-8.4%	20.8%	.	.
C1=C(c2ccccc2)CCN(c2nc3ccccc3n3cnnc23)C1	28.2µM*	?	19.6%	-24.1%	28.2µM*	37.3µM*	.
ONc1cccnc1-n1nc(C(F)(F)F)cc1C(F)(F)F	?	10.7%	-4.6%[10 µM]	.	8.91µM*	14.8µM*	.
CCOC(=O)c1c(C)[nH]c(C2=NNC(=NC3CC3)SC2)c1C	17.8µM*	?	?	29.9µM*	7.08µM*	41.8µM*	.
Cn1cccc1/C=C1\SC(=S)N(NC(=O)c2ccccc2O)C1=O	.	45.2%	-11.9%	25.8%	?	.	.
CCOC(=O)c1ccc(-c2ccc(/C=N/NC(=O)c3cncc(Br)c3)o2)cc1	.	?	?	-11.4%	13.4%	.	.
O=C(Nc1ccncc1NC(=O)c1cccc([N+](=O)[O-])c1)c1cccc([N+](=O)[O-])c1	-2.3%	-2.0%	-13.1%	-3.5%	15.9%	.	.
N#CC(CC(=O)OCc1ccccc1)NC(=O)OCc1ccccc1 (stereo not given)	.	.	.	8.6%	.	.	.
O=C(O)Cc1ccc(NC(=O)Nc2ccc(Br)cc2)cc1	4.5%	-23.6%	-24.6%	-1.9%	39.8µM*	?	.
Cc1cccc(Nc2nc(NCc3ccco3)c3ccccc3n2)c1	?	18.9%	-9.1%	9.8%	2.51µM*	37.3µM*	i
N[C@H](CSSC[C@@H](N)C(=O)O)C(=O)O	.	-28.1%	5.9%	.	22.7%	.	.
O=C(N/N=C/c1ccc(N2CCCCC2)o1)C(O)(c1ccccc1)c1ccccc1	?	11.2µM*	12.6µM*	.	8.91µM*	37.3µM*	.
O=C(O)c1ccc2c(c1)C(=O)N([C@H](Cc1ccc(O)cc1)C(=O)O)C2=O	.	-7.2%	-6.0%	.	20.3%	.	.
O=C(C[C@H]1CC[C@H]2[C@@H](COC[C@@H](O)CN2S(=O)(=O)c2ccccc2)O1)N[C@@H]1CCN(Cc2ccccc2)C1	.	.	.	-12.9%	.	.	.
O=[N+]([O-])c1ccc(Sc2ccc(F)cc2)nc1	.	.	.	1.0%	.	.	.
Cc1nn(-c2ccccc2)c2nc(-c3ccco3)cc(C(=O)O)c12	?	18.8%	10.2%	?	12.6µM*	21µM*	?
Cc1ccc(-c2nc3cnccn3c2Nc2c(C)cccc2C)o1	?	11.2µM*	-10.6%	?	0.501µM*	4.18µM*	i
CC1=NNC(=O)/C1=C\c1cn(-c2ccccc2)nc1-c1ccccc1	-8.8%	1.12µM*	1.8%[10 µM]	5.97µM*	3.55µM*	41.8µM*	18.5µM*
O=C(O)/C(Cc1ccc([N+](=O)[O-])cc1)=N/O	-0.5%[13.5 µM]	.	.	.	.	.	.
N#CCCn1c(=O)c(-c2ccc(F)cc2)nc2cnc(Oc3ccccc3)nc21	?	-10.9%	-0.9%	.	4.4%	.	.
O=c1[nH]c(=O)n([C@@H]2C[C@H](O)[C@H](CO)O2)cc1I	10.2%[20.9 µM]	5.5%[2.98 µM]	-0.3%[17 µM]	.	15.3%	.	.
CC(C)CN(C(=O)C1=COCCO1)c1c(N)n(Cc2ccccc2)c(=O)[nH]c1=O	.	.	.	-15.4%	.	.	.
SMILES	ALDH1A1 inh	RORgamma inh	Gal4-VP16 FLuc	PLK1 PBD inh	Sfp inh	Sfp inh conf	Sfp PPTase gel
COC(=O)c1ccc(-c2nc(O)c(C)s2)cc1	20µM*	-0.8%	-2.7%[10 µM]	7.52µM*	14.1µM*	46.9µM*	.
Cc1cc(Nc2cccc(Cl)c2)nc(NCc2ccccc2)n1	4.3%	?	15.8µM*	-14.9%	15.8µM*	59.1µM*	?
NC(=O)c1c(NC(=O)C2CCCO2)sc2c1CCCC2 (stereo not given)	?	2.3%	17.0%	10.6µM*	1.26µM*	13.2µM*	.
CCC(C)(C)n1nnnc1C(c1ccc(O)c(OC)c1)N1CCc2ccccc2C1 (stereo not given)	?	-25.8%	19.3%	26.7µM*	3.55µM*	5.91µM*	.
CCCC[C@]12Cc3ccccc3[C@H](O1)C1=C(O2)C(=O)c2ccccc2C1=O	.	-3.0%[10 µM]	-8.7%[10 µM]	.	12.2%	.	.
CC(C)(C)c1ccc(S(=O)(=O)N2CCN(C(=O)C3=COCCO3)CC2)cc1	.	.	.	2.8%	.	.	.
O=C(CSc1ncnc2sc3c(c12)CCCC3)c1ccccc1	?	-20.2%	25.3%	-2.8%	-2.9%	.	.
Cc1ncoc1C(=O)Nc1ccc(Oc2ccccc2)cc1	-6.7%	-5.1%	?	-9.9%	-27.8%	.	.
O=C1c2cc(Br)ccc2O[C@@H](c2ccc3c(c2)OCO3)[C@@H]1O	0.3%	-5.2%	-11.4%	.	-8.2%	.	.
N[C@@H](Cc1ccc(O)c(O)c1)C(=O)O	-5.3%[20.9 µM]	-8.4%[16.9 µM]	-10.4%[17 µM]	-7.7%	39.8µM*	-6.4%[53.7 µM]	?
CC1=CSC2=NC(=O)/C(=C\c3cccn3-c3ccc([N+](=O)[O-])cc3)C(=N)N12	-12.5%	?	3.16µM*	-3.5%	1µM*	37.3µM*	i
CCCCN(CCCC)CC(O)c1cc(Cl)cc2c1-c1ccc(Cl)cc1/C2=C/c1ccc(Cl)cc1 (stereo not given)	.	-19.1%	?	.	44.7µM*	41.8µM*	?
CC(=O)O[C@@]12CO[C@@H]1C[C@H](O)[C@@]1(C)C(=O)[C@H](O)C3=C(C)[C@@H](OC(=O)C(O)[C@@H](NC(=O)OC(C)(C)C)c4ccccc4)C[C@@](O)([C@@H](OC(=O)c4ccccc4)[C@H]21)C3(C)C (stereo not given in full)	.	?	-23.7%	.	6.31µM*	14.8µM*	i
CCN(CC)CCCC(C)n1c(-c2ccccc2)nc2c(NCc3ccccc3)nc(C)nc21 (stereo not given)	?	?	-4.8%	.	-4.9%	.	.
Cn1c(O)c(N=NC(=O)c2ccco2)c2ccccc21	-3.6%	?	?	-8.9%	-5.8%	.	.
CN1CCC(=C2c3ccccc3C=Cc3ccccc32)CC1	2.9%	?	8.1%	0.3%	44.7µM*!	83.5µM*	i
CCCCS(=O)(=O)Nc1ccc(C)cn1	?	14.4%	5.5%	21.2µM*	39.8µM*	46.9µM*	i
CC(C)c1ccc(Cn2ccc3c4c(N)nc(NC5CC5)nc4ccc32)cc1	1.8%	15.8µM*	?	.	5.01µM*	13.2µM*	?
CC(C)(C)C(=O)OCOP(=O)(COCCn1cnc2c(N)ncnc21)OCOC(=O)C(C)(C)C	.	-14.6%[10 µM]	-2.8%	.	56.2µM*	?	?
CN1C(C(=O)Nc2ccccn2)=C(O)c2sccc2S1(=O)=O	4.9%	?	-3.0%	5.8%	50.1µM*!	11.8µM*	i
CCn1cc(C=C2C(=O)c3ccccc3C2=O)c2ccccc21	2.3%	15.2%	6.8%	?	-3.4%	.	.
